The campaign covered roughly 310,000 compounds. About 3,300 (1.1%) were called active.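 The calls were made as follows: active = B-score under library mean minus 3 SD, initial fluorescence not abnormally high, positive integrated signal ratio; inactive = the rest.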 The entries come from a sample that favours actives as a whole.
target: Short transient receptor potential channel 6 (Mus musculus) (UniProt Q61143); test: mouse TRPC6 channel inhibitors, primary screen, cell-based, HEK293, membrane potential dye (AID 2553); conditions: ACh-evoked depolarization, at 10 µM; active compounds read low;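 as to B-score: B-score derived from integrated fluorescence ratio over the kinetic read; more negative B-score means stronger inhibition of depolarization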
Sequence (Q61143 whole entry, looked up): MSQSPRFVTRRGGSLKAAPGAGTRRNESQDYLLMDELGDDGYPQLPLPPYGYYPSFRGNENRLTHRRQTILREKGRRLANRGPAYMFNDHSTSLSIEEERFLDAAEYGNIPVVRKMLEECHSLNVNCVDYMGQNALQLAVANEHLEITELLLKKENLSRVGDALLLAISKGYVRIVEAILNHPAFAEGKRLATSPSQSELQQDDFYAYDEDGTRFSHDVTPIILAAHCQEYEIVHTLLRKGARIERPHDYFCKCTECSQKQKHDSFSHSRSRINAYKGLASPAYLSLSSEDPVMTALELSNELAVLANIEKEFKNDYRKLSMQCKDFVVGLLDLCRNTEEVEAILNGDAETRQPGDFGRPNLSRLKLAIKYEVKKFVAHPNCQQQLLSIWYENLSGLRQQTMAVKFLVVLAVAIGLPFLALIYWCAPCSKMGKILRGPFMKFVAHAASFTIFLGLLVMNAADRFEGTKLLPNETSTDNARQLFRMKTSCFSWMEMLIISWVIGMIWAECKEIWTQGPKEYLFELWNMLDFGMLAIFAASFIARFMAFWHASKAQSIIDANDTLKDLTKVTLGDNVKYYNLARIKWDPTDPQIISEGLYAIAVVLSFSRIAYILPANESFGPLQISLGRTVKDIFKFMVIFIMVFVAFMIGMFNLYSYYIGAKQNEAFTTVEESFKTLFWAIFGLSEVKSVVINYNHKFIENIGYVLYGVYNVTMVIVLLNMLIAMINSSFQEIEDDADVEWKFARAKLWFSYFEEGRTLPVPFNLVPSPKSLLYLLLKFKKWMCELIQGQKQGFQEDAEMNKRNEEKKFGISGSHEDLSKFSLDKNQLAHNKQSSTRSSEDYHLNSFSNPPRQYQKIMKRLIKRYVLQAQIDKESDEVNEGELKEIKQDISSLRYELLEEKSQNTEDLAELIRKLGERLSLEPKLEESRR

SMILES	B-score
Cc1ccccc1-n1nc(C)c2c1N=C1C(Cl)=CC(Cl)=CN1C2c1ccc(C(=O)O)cc1 (stereo unspecified)	inactive
O=C(CNc1cccc(S(=O)(=O)N2CCCCC2)c1)Nc1ccccc1F	inactive
CC(=O)N1CCC(N(C(=O)Nc2ccc(Cl)cc2)C(C)C)CC1	inactive
CCOc1ccc2nc(N(CCCN(C)C)C(=O)c3ccc(C(=O)c4ccccc4)cc3)sc2c1	inactive
COC(=O)c1c(NC(=O)c2ccc(S(=O)(=O)N3CCOCC3)cc2)sc2c1CCN(C(C)C)C2	-5.88 (active)
COC(=O)c1sccc1-n1cccc1C(=O)C(=O)N1CCCCC1	inactive
CC(=O)c1ccc(N2Cc3ccccc3C2)cc1	inactive
O=C(Nc1cccc(Cl)c1)c1cc([N+](=O)[O-])ccc1N1CCN(CCO)CC1	inactive
CCCOc1ccc(Cn2ccnc2)cc1[N+](=O)[O-]	inactive
COc1ccc(NC(=O)C2CCN(S(=O)(=O)c3ccc4[nH]c(=O)oc4c3)CC2)c(OC)c1	inactive
N=c1c2c3c(sc2ncn1CCCN1CCOCC1)CCCCC3	-5.61 (active)
COc1ccc(CC(=O)N[C@@H](CCSC)c2nc3ccccc3[nH]2)cc1	inactive
COCCCN1C(=O)C(=O)/C(=C(/O)c2ccc(S(=O)(=O)N3CCOCC3)cc2)C1c1ccc(F)cc1 (stereo unspecified)	inactive
Cn1nc(C(F)(F)F)c(-c2ccc(F)cc2)c1NC(=O)CSCC(=O)O	inactive
Cc1cc(NC(=O)C(C)SCC(=O)Nc2ccccc2N2CCCCC2)no1 (stereo unspecified)	inactive
Cc1ccc2nc3c(cc(C(=O)NCCc4ccccc4)c(=N)n3CC3CCCO3)c(=O)n2c1 (stereo unspecified)	inactive
Cc1ccc(OCCOc2cccc(/C=N/NC(N)=O)c2)cc1	inactive
COC(=O)c1cc(-c2cccs2)nc2ccccc12	inactive
O=C(CCN1CCCCC1)N=Nc1c(O)[nH]c2ccccc12	inactive
COCCOC(=O)c1sc(=S)n(CCOC)c1N	inactive
C=CCSC(CC)(CC)C(N)=O	inactive
C/C(=N\Nc1ncc(Cl)cc1Cl)c1cccs1	inactive
O=C(NCc1ccncc1)NC12CC3CC(CC(C3)C1)C2	inactive
c1ccc(C2CNCc3c2ccc2ccccc32)cc1 (stereo unspecified)	-5 (active)
CC(C)(C)Nc1nc(-c2ccccn2)nc2ccccc12	-6.28 (active)
O=C(CN1CCOC1=O)N1CCCC(Nc2ccc(F)c(F)c2)C1 (stereo unspecified)	inactive

SMILES	B-score
COc1ccc(OCc2cc(C(=O)N3CCCC3)no2)c2ccccc12	inactive
Cc1nc(-c2ccccc2)sc1C1(C)CC(c2cccnc2)=NO1 (stereo unspecified)	inactive
O=C(CSc1cccc[n+]1[O-])c1ccc(Cl)cc1	inactive
CN(C)/C=C/C(=O)c1cnc2sccn2c1=O	inactive
CCc1ccc2nc(N(CCCN(C)C)C(=O)c3ccc4c(c3)OCCO4)sc2c1	-6.22 (active)
CN1CC(c2ccccc2)C2(COc3ccccc3C2=O)C12C(=O)Nc1ccccc12 (stereo unspecified)	inactive
O=S1(=O)CCOC[C@H](CC2CCCCC2)N1Cc1ccc(F)cc1	inactive
NC(=O)c1cc2ccccc2o/c1=N/NC(=O)c1cccc(F)c1	inactive
CCCc1cc(=O)oc2c(C)c(OC(C)C(=O)NCC(O)c3ccccc3)ccc12 (stereo unspecified)	inactive
CCc1ccc(NC(=O)Cn2nc(C)c([N+](=O)[O-])c2C)cc1	inactive
CN1CCN(c2nc(Nc3ccc(O)cc3)nc3ccccc23)CC1	-11.6 (active)
Cc1cccc(NC(=O)Nc2ccc3c(c2)OCO3)n1	inactive
O=C(CN1C(=O)S/C(=C\c2ccccc2Cl)C1=O)NC1C=CS(=O)(=O)C1 (stereo unspecified)	inactive
Cn1c(=NC(=O)c2cnccn2)sc2ccccc21	-6.66 (active)
Cc1cccc(N2CCN(C(C)C(=O)N3CCc4ccccc43)CC2)c1C (stereo unspecified)	inactive
CNC(=O)c1ccsc1NC(=O)c1ccc(S(=O)(=O)N2CCOCC2)cc1	inactive
O=C(CNCCC1=CCCCC1)Nc1ccccc1N1CCCCCC1	inactive
CC(Sc1nnc(CNC(=O)c2ccccc2F)n1C)C(=O)Nc1nccs1 (stereo unspecified)	inactive
Cc1cccn2c(=O)c3cc(C#N)c(=O)n(CCCN4CCOCC4)c3nc12	-15.8 (active)
Cc1ccc(-c2nc(COC(=O)c3c(C)noc3C)cs2)cc1	inactive
COc1ccc(S(=O)(=O)NCCOc2ccccc2)cc1F	inactive
CCOC(=O)CCc1c(C)c(C#N)c2[nH]c3ccccc3n2c1=O	inactive
CCCCCOc1ccc(CSC2=NCCN2)cc1[N+](=O)[O-]	-7.13 (active)
Cc1nc(C(=O)Nc2ccc(Cl)cc2)sc1C1(C)CC(c2ccccc2)=NO1 (stereo unspecified)	inactive
CCOC(=O)N1CCN(C(=O)COc2ccc3oc4c(c3c2)CCCC4)CC1	-5.45 (active)
Cc1nn(Cc2ccc(C(=O)N3N=C(C(F)F)CC3(O)C(F)F)cc2)c(C)c1[N+](=O)[O-] (stereo unspecified)	-5.19 (active)

SMILES	B-score
Cc1cccc(NC(=S)Nc2ccc(Br)cc2)c1	inactive
Cc1ccccc1N1C(=O)C2ON(c3ccccc3)C(c3ccncc3)C2C1=O (stereo unspecified)	inactive
COc1cc([N+](=O)[O-])cc([N+](=O)[O-])c1NC(=O)N1CCOCC1	inactive
CCc1ccc(OCC(=O)N(Cc2ccccc2)C2CCS(=O)(=O)C2)cc1 (stereo unspecified)	-6.07 (active)
CCn1c(SCC(=O)Nc2ccc(Br)cc2)nc2sc3c(c2c1=O)CCN(C)C3	inactive
O=C(NCc1ccccc1Cl)C(=O)NCC1CCCN1S(=O)(=O)c1cccs1 (stereo unspecified)	inactive
O=C(Nc1cccc(Cl)c1)Nc1ccccc1NS(=O)(=O)c1cccs1	-5.11 (active)
O=C(NCc1ccccc1)C1C(=O)N(Cc2ccccc2)C(=O)C1C1(O)CCCC1 (stereo unspecified)	inactive
O=S(=O)(NCc1ccc(Cl)cc1Cl)c1cccs1	inactive
O=C(NCCc1ccccc1Cl)C1CCC(=O)N(CCCc2ccccc2)C1 (stereo unspecified)	inactive
O=S(=O)(c1ccc(F)cc1)N1CCN=C1SCc1cccc(F)c1	inactive
O=[N+]([O-])c1ccccc1/C=C/CN1CCC(O)CC1	inactive
CCc1nnc(NC(=O)CSc2nnnn2-c2cccc(C(C)=O)c2)s1	inactive
CCOc1ccc(Nc2nc(Cl)nc(N3CCN(c4ccc(OC)cc4)CC3)n2)cc1	inactive
COCC(C)NCc1cc(Br)ccc1OC (stereo unspecified)	inactive
OCCN1CCN(c2nnc(-c3ccccc3)c3ccccc23)CC1	inactive
COc1ccccc1OCCNCC(O)COc1cccc2[nH]c3ccccc3c12 (stereo unspecified)	-7.01 (active)
Cc1cc(C)c2oc(C(=O)Nc3ccc(S(=O)(=O)Nc4nccc(C)n4)cc3)cc(=O)c2c1	inactive
O=C(O)C(c1ccccc1)C1(O)CCCCC1 (stereo unspecified)	inactive
Cc1ccc(NC(=O)CN(C)Cc2ccc(F)cc2)c([N+](=O)[O-])c1	inactive
O=C(c1ccccc1F)N(Cc1ccccc1)Cc1ccccc1	inactive
N#Cc1cccc(CSc2ncnc(N)n2)c1	inactive
CCC(C)(C)N=C(NC#N)Nc1cccnc1	inactive
N=c1c2c3c(sc2ncn1N)CCCCC3	inactive
CC(NCc1ccccc1OC1CCCC1)c1ccccc1 (stereo unspecified)	-8.19 (active)
O=C(COc1ccccc1)Nc1ccc(F)cc1	inactive

SMILES	B-score
CS(=O)(=O)N1CCN(c2ccc(C(=O)NC3C4CC5CC(C4)CC3C5)cc2[N+](=O)[O-])CC1 (stereo unspecified)	inactive
O=C(CCN1CCCO1)N1CCCC(N2CCN(c3cccc(C(F)(F)F)c3)CC2)C1 (stereo unspecified)	inactive
Cc1ccc2c(c1)N(CC(=O)N1CCCC(C)C1)C(=O)CO2 (stereo unspecified)	inactive
CC(C)(C)NCC(O)COc1cccc2[nH]c(=O)[nH]c12 (stereo unspecified)	inactive
Cc1ccccc1OCC(=O)N(Cc1cccc(F)c1)C1CCS(=O)(=O)C1 (stereo unspecified)	inactive
COc1ccc(CN2C3CCCC2CC(NC(=O)c2cccc(F)c2)C3)cc1 (stereo unspecified)	inactive
CC(C)N1CCC(N2CCN(Cc3cccnc3)CC2CCO)CC1 (stereo unspecified)	inactive
O=C(O)c1ccc(S(=O)(=O)N2CCOCC2)o1	inactive
O=C(Nc1ccc(Br)cc1F)C1CC(=O)N(C2CCCCC2)C1 (stereo unspecified)	inactive
CCOC(=O)N1CCN(C(=O)c2ccc3c(c2)N(Cc2ccc(C)cc2)CCS3)CC1	-7.3 (active)
O=C(CSc1nc2ccccc2[nH]1)N/N=C/C=C\c1ccccc1[N+](=O)[O-]	inactive
O=C(CN1C(=O)S/C(=C\c2ccccc2F)C1=O)NCCCn1ccnc1	inactive
OCCN1CCN(C(=S)c2ccc(-c3ccccc3)cc2)CC1	inactive
Cc1nc(N=C(N)N)nc2c(C)cccc12	-7.08 (active)
COc1cc(/C=C/C(=O)N2c3ccccc3Sc3ccc(C(F)(F)F)cc32)cc(OC)c1OC	inactive
CCOC(=O)c1sc2nc(C)[nH]c(=O)c2c1C	inactive
Cc1cccc(N2CCN(C(c3ccc(N(C)C)cc3)c3nnnn3C(C)(C)C)CC2)c1C (stereo unspecified)	inactive
Cc1cccc(NC(=S)NCCN(C2CCCCC2)C2CCCC2)c1	-5.75 (active)
CCN(CC)CCn1c2ccc(Cl)cc2c2nc(C)sc21	-7.92 (active)
CCOc1cccc(/C=N/NC(=S)NCCN2CCOCC2)c1O	inactive
Cc1cccn2c(=O)c3cc(C(=O)NCCN4CCOCC4)c(=N)n(Cc4cccnc4)c3nc12	inactive
N=c1c2c(-c3ccccc3)c(-c3ccccc3)n(Cc3ccccc3)c2ncn1CCCO	-7.35 (active)
CCc1ccccc1NC(=O)CSc1nnc([C@@H](NC(=O)OC(C)(C)C)C(C)C)o1	inactive

Source: PubChem BioAssay AID2553 (Johns Hopkins Ion Channel Center, 2010)
